Measured values as given in PubChem BioAssay (NCI).
Compounds without any hit were thinned out: in the full panel of roughly 79,000, 15% have a hit. Calls of active or inactive are those of the source. No stated cut-off is given here; in the data, active means growth inhibition above about 70%; inactive means the rest.

What was measured:
[1] = NCI Yeast Anticancer Drug Screen. Data for the rad52 strain (AID 147);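 further: 0% = growth of vehicle-treated control cultures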; settings: S. cerevisiae rad52 mutant growth inhibition, active compounds read high
In short: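 Here a repair-compromised yeast strain receives each compound; its growth is then quantified and normalised to vehicle-only controls.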

[2] = NCI Yeast Anticancer Drug Screen. Data for the wt1 strain (AID 149);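 further: 0% = growth of vehicle-treated wt1 cultures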; settings: S. cerevisiae wt1 strain (SPY 50644) growth inhibition, active compounds read high
In short: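 Each compound is tested on wt1 yeast and the loss of growth versus vehicle gives the inhibition value.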

[3] = NCI Yeast Anticancer Drug Screen. Data for the rad50EPP+ strain (AID 151);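 further: 0% = growth of vehicle-treated control cultures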; settings: S. cerevisiae rad50 mutant strain, active compounds read high
In short: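 Read-out is yeast growth inhibition relative to vehicle; cells used were the rad50EPP+ strain.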

[4] = NCI Yeast Anticancer Drug Screen. Data for the mgt1 strain (AID 153); settings: S. cerevisiae mgt1 mutant growth inhibition, active compounds read high
In short: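 Measured: inhibition of mgt1 yeast growth by compound, normalized to vehicle-treated cultures.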

[5] = NCI Yeast Anticancer Drug Screen. Data for the rad50 strain (AID 155);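 further: 0% = growth of vehicle-only cultures of the same strain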; settings: S. cerevisiae rad50 strain growth inhibition, active compounds read high
In short: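 Vehicle-treated cultures provide the reference for the growth inhibition reported for compound-exposed, repair-deficient yeast.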

[6] = NCI Yeast Anticancer Drug Screen. Data for the mec2-1 strain (AID 157); settings: S. cerevisiae mec2-1 strain, active compounds read high
In short: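 Using mec2-1 yeast: add compound, measure growth, express inhibition versus vehicle-treated cultures.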

[7] = NCI Yeast Anticancer Drug Screen. Data for the rad14 strain (AID 159);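 further: 0% = growth of vehicle-treated control cultures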; settings: S. cerevisiae rad14 strain growth inhibition, active compounds read high
In short: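 Inhibition of growth is reported for a repair-deficient yeast mutant following compound treatment, calculated relative to cultures that received vehicle.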

[8] = NCI Yeast Anticancer Drug Screen. Data for the sgs1 mgt1 strain (AID 161);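 further: 0% = growth of cultures given vehicle only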; settings: S. cerevisiae sgs1 mgt1 strain, active compounds read high
In short: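 Yeast cells carrying a defined DNA-repair defect were exposed to test compounds. Growth inhibition was measured relative to vehicle-treated controls.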

[9] = NCI Yeast Anticancer Drug Screen. Data for the CLN2oe strain (AID 163);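 further: 0% = growth of vehicle-only control cultures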; settings: S. cerevisiae CLN2oe strain, active compounds read high
In short: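 Whole-cell yeast growth assay. A strain engineered for altered cell-cycle control received compound, and inhibition relative to vehicle-treated cultures was recorded.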

[10] = NCI Yeast Anticancer Drug Screen. Data for the cln2 rad14 strain (AID 165);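 further: 0% = growth equal to vehicle treated cultures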; settings: S. cerevisiae cln2 rad14 strain, active compounds read high
In short: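 Yeast strain cln2 rad14, bearing defects in cell cycle control and DNA repair, serves as the test system; values reflect growth inhibition compared with vehicle.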

[11] = NCI Yeast Anticancer Drug Screen. Data for the bub3 strain (AID 167); settings: S. cerevisiae bub3 mutant strain, active compounds read high
In short: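 Mutant yeast screening strain plus compound; vehicle-treated cultures serve as the 0% inhibition reference.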

[12] = NCI Yeast Anticancer Drug Screen. Data for the wt2 strain (AID 169); settings: S. cerevisiae wt2 strain growth inhibition, active compounds read high
In short: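 Treated yeast vs. vehicle-treated yeast: growth inhibition determined.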

[13] = NCI Yeast Anticancer Drug Screen. Data for the mlh1 strain (AID 171);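 further: 0% = growth of vehicle-treated control cultures of the same strain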; settings: S. cerevisiae mlh1 strain growth inhibition, active compounds read high
In short: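 A yeast strain with a defined genetic lesion serves as the test organism. Cultures receive compound or vehicle, and growth is measured.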

[14] = NCI Yeast Anticancer Drug Screen. Data for the sgs1 strain (AID 173);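 further: 0% = growth of vehicle-only control cultures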; settings: S. cerevisiae sgs1 mutant, active compounds read high
In short: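 A genetically defined yeast mutant is incubated with the test compound, and its growth is compared to that of the same strain given vehicle.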

[15] = NCI Yeast Anticancer Drug Screen. Data for the mlh1 rad18 strain (AID 175); settings: S. cerevisiae mlh1 rad18 strain growth inhibition, active compounds read high
In short: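 Steps: expose repair-defective yeast to compound; measure growth; express inhibition against vehicle-treated controls.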

[16] = NCI Yeast Anticancer Drug Screen. Data for the rad18 strain (AID 177); settings: S. cerevisiae rad18 mutant growth inhibition, active compounds read high
In short: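 Measured value is growth inhibition of a yeast strain bearing a DNA repair alteration, referenced to vehicle-treated cells.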

[17] = at 5.0 µM (retest, dose inferred, filed as 0.5)
[18] = at 50.0 µM (retest, dose inferred, filed as 5.0)

Measured: growth inhibition

N#CN1C2CCC1CC(=O)C2
inactive: [1]; at 1.2 µM -12% | [1]; at 3.7 µM -32% | [1]; at 11.0 µM -21% | [1]; at 33.0 µM -18% | [1]; at 100.0 µM -21% | [2]; at 1.2 µM -25% | [2]; at 3.7 µM -37% | [2]; at 11.0 µM -46% | [2]; at 33.0 µM -53% | [2]; at 100.0 µM -35% | [3]; at 1.2 µM -25% | [3]; at 3.7 µM -35% | [3]; at 11.0 µM -27% | [3]; at 33.0 µM -43% | [3]; at 100.0 µM -33% | [4]; at 1.2 µM -8% | [4]; at 3.7 µM -10% | [4]; at 11.0 µM -13% | [4]; at 33.0 µM -11% | [4]; at 100.0 µM -8% | [5]; at 1.2 µM 3% | [5]; at 3.7 µM 1% | [5]; [17] 66% | [5]; at 11.0 µM -34% | [5]; at 33.0 µM -40% | [5]; at 50.0 µM 66% | [5]; at 100.0 µM -24% | [6]; at 1.2 µM -27% | [6]; at 3.7 µM -36% | [6]; [17] 63% | [6]; at 11.0 µM -54% | [6]; at 33.0 µM -24% | [6]; at 50.0 µM 43.6% | [6]; at 100.0 µM -36% | [7]; at 1.2 µM -26% | [7]; at 3.7 µM -23% | [7]; at 11.0 µM -13% | [7]; at 33.0 µM -2% | [7]; at 100.0 µM 8% | [8]; [17] -5% | [8]; [18] -5% | [9]; at 1.2 µM 12% | [9]; at 3.7 µM 7% | [9]; at 11.0 µM -28% | [9]; at 33.0 µM -27% | [9]; at 100.0 µM -11% | [10]; [17] 50% | [10]; [18] 34% | [11]; at 1.2 µM 14% | [11]; at 3.7 µM 23% | [11]; [17] 39% | [11]; at 11.0 µM 15% | [11]; at 33.0 µM 27% | [11]; [18] 12% | [11]; at 50.0 µM 57.3% | [11]; at 100.0 µM 31% | [12]; at 1.2 µM -18% | [12]; at 3.7 µM -16% | [12]; at 11.0 µM -19% | [12]; at 33.0 µM -22% | [12]; at 100.0 µM -25% | [13]; at 1.2 µM -19% | [13]; at 3.7 µM -11% | [13]; at 11.0 µM -13% | [13]; at 33.0 µM -16% | [13]; at 100.0 µM -21% | [14]; at 1.2 µM -17% | [14]; at 3.7 µM -20% | [14]; at 11.0 µM -12% | [14]; at 33.0 µM -23% | [14]; at 100.0 µM -24% | [15]; at 50.0 µM 62.1% | [16]; at 1.2 µM -10% | [16]; at 3.7 µM -15% | [16]; at 11.0 µM -22% | [16]; at 33.0 µM -21% | [16]; at 100.0 µM -9%
active: [5]; [18] 99% | [6]; [18] 84% | [8]; at 50.0 µM 77.4% | [10]; at 50.0 µM 74.8% | [15]; [17] 75% | [15]; [18] 100%

CC1OCC2OC(C)OC(C3C4=C(CC(C)(C)CC4=O)OC4=C3C(=O)CC(C)(C)C4)C2O1 (stereo unspecified)
inactive: [1]; at 1.2 µM 0% | [1]; at 3.7 µM 4% | [1]; at 11.0 µM 17% | [1]; at 33.0 µM 38% | [1]; at 100.0 µM 56% | [2]; at 1.2 µM -2% | [2]; at 3.7 µM 2% | [2]; at 11.0 µM 6% | [2]; at 33.0 µM 24% | [2]; at 100.0 µM 45% | [3]; at 1.2 µM -3% | [3]; at 3.7 µM -5% | [3]; at 11.0 µM -4% | [3]; at 33.0 µM -1% | [3]; at 100.0 µM 1% | [4]; at 1.2 µM -1% | [4]; at 3.7 µM 2% | [4]; at 11.0 µM 2% | [4]; at 33.0 µM 2% | [4]; at 100.0 µM 21% | [5]; at 1.2 µM 7% | [5]; at 3.7 µM -32% | [5]; [17] 10% | [5]; at 11.0 µM 49% | [5]; at 33.0 µM 61% | [5]; [18] 57% | [6]; at 1.2 µM 0% | [6]; at 3.7 µM 3% | [6]; [17] 7% | [6]; at 11.0 µM 12% | [6]; at 33.0 µM 28% | [6]; [18] -18% | [6]; at 50.0 µM 27.4% | [6]; at 100.0 µM 46% | [7]; at 1.2 µM -1% | [7]; at 3.7 µM -1% | [7]; at 11.0 µM 5% | [7]; at 33.0 µM 18% | [7]; at 100.0 µM 41% | [8]; [17] 5% | [8]; [18] 37% | [8]; at 50.0 µM 40.7% | [9]; at 1.2 µM -2% | [9]; at 3.7 µM -4% | [9]; at 11.0 µM -2% | [9]; at 33.0 µM -2% | [9]; at 100.0 µM -3% | [10]; [17] 5% | [10]; [18] 15% | [10]; at 50.0 µM 3.55% | [11]; at 1.2 µM 1% | [11]; at 3.7 µM 2% | [11]; [17] -46% | [11]; at 11.0 µM 7% | [11]; at 33.0 µM 29% | [11]; [18] 32% | [11]; at 50.0 µM 57.8% | [11]; at 100.0 µM 66% | [12]; at 1.2 µM -1% | [12]; at 3.7 µM 9% | [12]; at 11.0 µM 1% | [12]; at 33.0 µM 4% | [12]; at 100.0 µM 23% | [13]; at 1.2 µM 1% | [13]; at 3.7 µM 2% | [13]; at 11.0 µM 4% | [13]; at 33.0 µM 8% | [13]; at 100.0 µM 25% | [14]; at 1.2 µM -2% | [14]; at 3.7 µM 1% | [14]; at 11.0 µM 9% | [14]; at 33.0 µM 32% | [14]; at 100.0 µM 65% | [15]; [17] 9% | [15]; [18] 46% | [16]; at 1.2 µM 3% | [16]; at 3.7 µM 18% | [16]; at 11.0 µM 43%
active: [5]; at 50.0 µM 82.2% | [5]; at 100.0 µM 80% | [15]; at 50.0 µM 80.7% | [16]; at 33.0 µM 78% | [16]; at 100.0 µM 91%

C/C(=N\O)C1CC2C=C(C#N)C1N(Cc1ccccc1)C2 (stereo unspecified)
inactive: [1]; at 1.2 µM -5% | [1]; at 3.7 µM -3% | [1]; at 11.0 µM -1% | [1]; at 33.0 µM 1% | [1]; at 100.0 µM 8% | [2]; at 1.2 µM 0% | [2]; at 3.7 µM 4% | [2]; at 11.0 µM 1% | [2]; at 33.0 µM -1% | [2]; at 100.0 µM -1% | [3]; at 1.2 µM 2% | [3]; at 3.7 µM 2% | [3]; at 11.0 µM 5% | [3]; at 33.0 µM 9% | [3]; at 100.0 µM 19% | [4]; at 1.2 µM -5% | [4]; at 3.7 µM -4% | [4]; at 11.0 µM -5% | [4]; at 33.0 µM -3% | [4]; at 100.0 µM -1% | [5]; at 1.2 µM -3% | [5]; at 3.7 µM -3% | [5]; [17] -6% | [5]; at 11.0 µM 0% | [5]; at 33.0 µM 0% | [5]; [18] -1% | [5]; at 50.0 µM 8.05% | [5]; at 100.0 µM 5% | [6]; at 1.2 µM 0% | [6]; at 3.7 µM 3% | [6]; [17] -16% | [6]; at 11.0 µM 4% | [6]; at 33.0 µM 4% | [6]; [18] -13% | [6]; at 50.0 µM 7.3% | [6]; at 100.0 µM 0% | [7]; at 1.2 µM -3% | [7]; at 3.7 µM -1% | [7]; at 11.0 µM 2% | [7]; at 33.0 µM 1% | [7]; at 100.0 µM 7% | [8]; [17] -10% | [8]; [18] 24% | [8]; at 50.0 µM 3.75% | [9]; at 1.2 µM -5% | [9]; at 3.7 µM -14% | [9]; at 11.0 µM -7% | [9]; at 33.0 µM -2% | [9]; at 100.0 µM -2% | [10]; [17] -1% | [10]; [18] 8% | [10]; at 50.0 µM 11.3% | [11]; at 1.2 µM -4% | [11]; at 3.7 µM -5% | [11]; [17] -3% | [11]; at 11.0 µM -3% | [11]; at 33.0 µM -2% | [11]; [18] 13% | [11]; at 50.0 µM 10.7% | [11]; at 100.0 µM -5%
